# About 21,000 targets were measured; listed, in parts, are those with the largest changes and a random draw of the rest.
# Compound: CC1Cc2ccccc2N1C(=O)C1CCCN(C1)C(=O)CCl (mixture of isomers) [TRIM25 ligand 11 (diastereomer mixture)]
# Experiment: probe-labelled cysteine peptide fold change vs DMSO (competition) (log2 fold change); higher = less target engagement (more negative = stronger competition)
# Settings: 50 µM; THP-1; incubation time: 4 h
# 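Also: competitive chemoproteomic profiling in live THP-1 cells with an iodoacetamide desthiobiotin (IA-DTB) probe, comparing probe-labelled peptide intensities in compound-treated cells against DMSO-treated controls.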
# Sequence of UniProt P33992 (P33992 whole entry, looked up): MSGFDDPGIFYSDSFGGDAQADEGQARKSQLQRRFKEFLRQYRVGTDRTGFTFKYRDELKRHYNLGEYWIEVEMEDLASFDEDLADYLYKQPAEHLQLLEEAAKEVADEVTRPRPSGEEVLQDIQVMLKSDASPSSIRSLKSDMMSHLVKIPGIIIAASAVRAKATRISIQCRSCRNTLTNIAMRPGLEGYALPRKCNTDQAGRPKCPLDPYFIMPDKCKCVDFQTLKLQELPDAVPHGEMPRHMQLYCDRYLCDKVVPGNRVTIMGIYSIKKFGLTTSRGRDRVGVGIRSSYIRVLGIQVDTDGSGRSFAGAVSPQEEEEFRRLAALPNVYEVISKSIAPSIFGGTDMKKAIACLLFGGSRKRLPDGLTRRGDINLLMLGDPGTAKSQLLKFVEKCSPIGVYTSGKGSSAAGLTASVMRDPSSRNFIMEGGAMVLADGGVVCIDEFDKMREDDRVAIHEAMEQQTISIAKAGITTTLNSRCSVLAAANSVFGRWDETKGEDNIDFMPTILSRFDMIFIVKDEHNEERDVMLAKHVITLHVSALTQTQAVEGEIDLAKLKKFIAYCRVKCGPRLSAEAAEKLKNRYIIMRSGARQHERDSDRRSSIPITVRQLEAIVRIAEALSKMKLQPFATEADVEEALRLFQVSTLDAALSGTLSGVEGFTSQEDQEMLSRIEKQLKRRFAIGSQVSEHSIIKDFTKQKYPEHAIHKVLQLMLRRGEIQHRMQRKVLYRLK
# Sequence of UniProt Q8NE86 (Q8NE86 whole entry, looked up): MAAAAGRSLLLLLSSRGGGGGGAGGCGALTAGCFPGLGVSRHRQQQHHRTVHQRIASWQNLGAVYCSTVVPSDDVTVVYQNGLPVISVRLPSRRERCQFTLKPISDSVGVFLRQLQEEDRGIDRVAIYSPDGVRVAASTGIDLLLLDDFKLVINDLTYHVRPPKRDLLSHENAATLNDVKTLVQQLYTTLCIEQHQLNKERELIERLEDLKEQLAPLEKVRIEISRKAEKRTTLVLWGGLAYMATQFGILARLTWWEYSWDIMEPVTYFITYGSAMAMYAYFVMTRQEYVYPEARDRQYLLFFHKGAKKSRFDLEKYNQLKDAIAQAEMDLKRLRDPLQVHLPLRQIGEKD
# Sequence of UniProt Q9NTJ4 (Q9NTJ4 whole entry, looked up): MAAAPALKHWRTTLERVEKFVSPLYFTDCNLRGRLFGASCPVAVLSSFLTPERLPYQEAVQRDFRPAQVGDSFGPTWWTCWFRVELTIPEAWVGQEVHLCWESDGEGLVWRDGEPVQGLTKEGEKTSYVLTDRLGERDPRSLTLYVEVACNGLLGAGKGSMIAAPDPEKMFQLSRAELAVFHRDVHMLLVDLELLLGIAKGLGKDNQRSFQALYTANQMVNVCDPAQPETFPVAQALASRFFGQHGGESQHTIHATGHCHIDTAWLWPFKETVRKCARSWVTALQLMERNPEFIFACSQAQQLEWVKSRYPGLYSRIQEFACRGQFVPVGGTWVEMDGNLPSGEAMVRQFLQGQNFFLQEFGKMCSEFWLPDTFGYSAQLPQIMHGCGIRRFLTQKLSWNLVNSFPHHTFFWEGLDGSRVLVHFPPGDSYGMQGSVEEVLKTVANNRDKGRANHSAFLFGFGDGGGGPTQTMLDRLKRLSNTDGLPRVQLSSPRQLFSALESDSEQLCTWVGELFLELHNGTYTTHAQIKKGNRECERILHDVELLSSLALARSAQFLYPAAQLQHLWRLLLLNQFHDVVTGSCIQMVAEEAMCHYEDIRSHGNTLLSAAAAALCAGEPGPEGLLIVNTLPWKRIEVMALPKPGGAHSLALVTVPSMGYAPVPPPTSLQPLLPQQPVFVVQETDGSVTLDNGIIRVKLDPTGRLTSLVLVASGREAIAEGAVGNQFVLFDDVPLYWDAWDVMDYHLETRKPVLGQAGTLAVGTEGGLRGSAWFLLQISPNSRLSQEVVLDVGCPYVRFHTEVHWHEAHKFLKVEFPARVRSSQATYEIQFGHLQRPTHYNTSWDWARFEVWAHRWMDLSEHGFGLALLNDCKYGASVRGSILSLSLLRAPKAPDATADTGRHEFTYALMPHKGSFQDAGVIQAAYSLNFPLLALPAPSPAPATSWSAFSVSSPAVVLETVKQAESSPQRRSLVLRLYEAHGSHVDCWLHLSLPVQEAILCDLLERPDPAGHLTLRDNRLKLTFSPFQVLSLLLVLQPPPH
# Sequence of UniProt P54920 (P54920 whole entry, looked up): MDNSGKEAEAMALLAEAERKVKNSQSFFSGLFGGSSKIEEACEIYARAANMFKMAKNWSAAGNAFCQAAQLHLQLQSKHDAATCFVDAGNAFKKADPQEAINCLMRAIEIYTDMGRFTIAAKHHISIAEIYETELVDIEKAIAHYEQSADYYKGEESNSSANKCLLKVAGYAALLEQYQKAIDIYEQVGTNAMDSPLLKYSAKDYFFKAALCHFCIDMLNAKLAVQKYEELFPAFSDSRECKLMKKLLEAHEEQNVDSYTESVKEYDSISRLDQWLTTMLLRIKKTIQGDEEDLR
# Sequence of UniProt O14880 (O14880 whole entry, looked up): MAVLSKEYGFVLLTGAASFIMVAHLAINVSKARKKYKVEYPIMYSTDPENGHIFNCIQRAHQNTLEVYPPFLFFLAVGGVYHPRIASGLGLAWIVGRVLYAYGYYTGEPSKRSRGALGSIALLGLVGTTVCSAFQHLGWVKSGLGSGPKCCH
# Sequence of UniProt Q9Y3A3 (Q9Y3A3 whole entry, looked up): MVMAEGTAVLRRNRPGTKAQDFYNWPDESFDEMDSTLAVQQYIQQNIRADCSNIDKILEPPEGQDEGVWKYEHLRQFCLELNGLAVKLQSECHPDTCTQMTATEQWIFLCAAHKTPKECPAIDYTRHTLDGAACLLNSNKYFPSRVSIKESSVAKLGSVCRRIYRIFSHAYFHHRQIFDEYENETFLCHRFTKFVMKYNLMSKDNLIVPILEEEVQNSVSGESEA
# Sequence of UniProt Q15555 (Q15555 whole entry, looked up): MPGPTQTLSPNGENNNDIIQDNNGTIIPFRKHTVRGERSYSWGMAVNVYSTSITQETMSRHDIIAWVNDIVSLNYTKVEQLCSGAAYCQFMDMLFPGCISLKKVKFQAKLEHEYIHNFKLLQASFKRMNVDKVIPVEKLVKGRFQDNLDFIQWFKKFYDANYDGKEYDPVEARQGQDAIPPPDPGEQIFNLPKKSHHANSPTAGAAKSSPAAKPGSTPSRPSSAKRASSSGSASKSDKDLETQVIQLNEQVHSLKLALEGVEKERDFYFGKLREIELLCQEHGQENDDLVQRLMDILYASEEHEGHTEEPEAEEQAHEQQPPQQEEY
# Sequence of UniProt Q9HC36 (Q9HC36 whole entry, looked up): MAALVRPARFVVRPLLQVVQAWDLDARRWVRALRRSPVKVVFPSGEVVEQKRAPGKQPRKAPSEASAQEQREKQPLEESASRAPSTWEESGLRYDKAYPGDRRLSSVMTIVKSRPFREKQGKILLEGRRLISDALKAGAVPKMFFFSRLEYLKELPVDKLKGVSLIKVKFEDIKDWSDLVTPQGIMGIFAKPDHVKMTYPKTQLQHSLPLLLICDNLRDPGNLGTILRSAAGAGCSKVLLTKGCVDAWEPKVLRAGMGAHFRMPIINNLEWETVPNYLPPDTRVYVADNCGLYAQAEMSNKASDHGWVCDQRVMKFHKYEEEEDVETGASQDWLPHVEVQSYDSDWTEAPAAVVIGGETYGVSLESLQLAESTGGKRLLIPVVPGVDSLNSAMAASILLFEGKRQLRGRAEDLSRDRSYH
# Sequence of UniProt P52701 (P52701 whole entry, looked up): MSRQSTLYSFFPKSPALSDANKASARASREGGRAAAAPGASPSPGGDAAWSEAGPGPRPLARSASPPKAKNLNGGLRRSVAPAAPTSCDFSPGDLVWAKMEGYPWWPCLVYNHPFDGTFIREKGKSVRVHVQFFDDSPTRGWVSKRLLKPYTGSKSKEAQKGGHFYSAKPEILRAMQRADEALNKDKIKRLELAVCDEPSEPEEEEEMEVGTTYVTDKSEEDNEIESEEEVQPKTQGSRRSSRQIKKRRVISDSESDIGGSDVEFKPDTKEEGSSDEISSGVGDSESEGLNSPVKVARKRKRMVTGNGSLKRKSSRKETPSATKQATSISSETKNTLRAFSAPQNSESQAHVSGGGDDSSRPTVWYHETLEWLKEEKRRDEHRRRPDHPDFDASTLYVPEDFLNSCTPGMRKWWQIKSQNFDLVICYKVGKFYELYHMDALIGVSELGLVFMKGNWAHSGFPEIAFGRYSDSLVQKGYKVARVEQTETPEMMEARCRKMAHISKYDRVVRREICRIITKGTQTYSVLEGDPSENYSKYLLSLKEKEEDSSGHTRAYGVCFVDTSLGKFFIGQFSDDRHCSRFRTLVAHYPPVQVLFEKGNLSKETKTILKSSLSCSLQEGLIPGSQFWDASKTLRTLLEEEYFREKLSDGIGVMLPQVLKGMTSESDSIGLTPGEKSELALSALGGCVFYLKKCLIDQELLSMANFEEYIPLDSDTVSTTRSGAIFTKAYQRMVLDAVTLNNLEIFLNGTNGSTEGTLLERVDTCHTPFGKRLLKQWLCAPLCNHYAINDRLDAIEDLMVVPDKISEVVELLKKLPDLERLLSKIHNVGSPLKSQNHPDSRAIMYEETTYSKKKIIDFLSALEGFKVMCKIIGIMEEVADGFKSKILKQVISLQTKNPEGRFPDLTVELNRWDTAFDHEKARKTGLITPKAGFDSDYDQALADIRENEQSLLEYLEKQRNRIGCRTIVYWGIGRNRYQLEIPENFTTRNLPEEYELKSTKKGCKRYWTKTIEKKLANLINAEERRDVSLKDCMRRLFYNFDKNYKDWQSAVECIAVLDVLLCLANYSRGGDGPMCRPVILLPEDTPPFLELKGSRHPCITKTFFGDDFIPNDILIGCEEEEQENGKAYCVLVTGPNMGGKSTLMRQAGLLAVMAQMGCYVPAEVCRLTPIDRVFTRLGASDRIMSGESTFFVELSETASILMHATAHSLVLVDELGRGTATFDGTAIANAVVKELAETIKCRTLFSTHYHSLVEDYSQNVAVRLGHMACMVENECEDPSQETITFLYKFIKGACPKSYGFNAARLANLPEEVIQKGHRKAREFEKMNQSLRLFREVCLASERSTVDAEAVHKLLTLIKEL
row,Target,probe-labelled cysteine peptide fold change
1,NAPA_P54920_103_KADPQEAINCLMR (UniProt P54920),0.0556
2,MACF1_Q9UPN3_3619_QQNTCHQQLEDLCSWVGQAER (UniProt Q9UPN3),0.118
3,NADK2_Q4G0N4_311_SSGLNLCTGTGSK (UniProt Q4G0N4),-0.0319
4,MAN2C1_Q9NTJ4_871_WMDLSEHGFGLALLNDCK (UniProt Q9NTJ4),0.327
5,MAPRE2_Q15555_279_EIELLCQEHGQENDDLVQR (UniProt Q15555),-0.23
6,MGST3_O14880_56_YKVEYPIMYSTDPENGHIFNCIQR (UniProt O14880),-0.113
7,MLST8_Q9BVC4_107_WMYTGGEDCTAR (UniProt Q9BVC4),-0.0842
8,MTMR3_Q13615_81_ESLVNVPLQLIESVECR (UniProt Q13615),-0.00809
9,MCU_Q8NE86_97_CQFTLKPISDSVGVFLR (UniProt Q8NE86),-0.196
10,NBAS_A2RRP1_1634_QLHCYNER (UniProt A2RRP1),-0.0554
11,LYAR_Q9NX58_30_NCECLSCIDCGK (UniProt Q9NX58),-0.0603
12,MSH6_P52701_1158+1165_QAGLLAVMAQMGCYVPAEVCR (UniProt P52701),-0.66
13,MCM5_P33992_221_CVDFQTLK (UniProt P33992),0.0951
14,NAE1_Q13564_384_LLCSNSAFLR (UniProt Q13564),-0.00331
15,MRC2_Q9UBG0_201_YDNQWFHGCTSTGR (UniProt Q9UBG0),-1.05
16,MYCBP2_O75592_3786_NITINCVK (UniProt O75592),0.117

row,Target,probe-labelled cysteine peptide fold change
1,MRM3_Q9HC36_309_ASDHGWVCDQR (UniProt Q9HC36),-0.1
2,MYH9_P35579_671_CIIPNHEKK (UniProt P35579),-0.373
3,MT1E_P04732_50_CAQGCVCK<|>MT1F_P04733_50_CAQGCVCK<|>MT1B_P07438_50_CAQGCVCK<|>MT1L_Q93083_50_CAQGCVCK (UniProt Q93083+P07438+P04733+P04732),0.116
4,MKNK2_Q9HBH9_136_EVEMLYQCQGHR (UniProt Q9HBH9),0.556
5,MAD1L1_Q9Y6D9_662_LTSLYAEHPGDCLIFK (UniProt Q9Y6D9),-0.0309
6,MRTO4_Q9UKD2_176_RGVVTLLSDYEVCK (UniProt Q9UKD2),-0.0317
7,MYH3_P11055_1412_CASLEK<|>MYH1_P12882_1415_CASLEK<|>MYH8_P13535_1414_CASLEK<|>MYH2_Q9UKX2_1417_CASLEK<|>MYH13_Q9UKX3_1415_CASLEK<|>MYH4_Q9Y623_1415_CASLEK (UniProt Q9Y623+Q9UKX3+Q9UKX2+P13535+P12882+P11055),0.307
8,MAVS_Q7Z434_33_NFSNFCNVDVVEILPYLPCLTAR (UniProt Q7Z434),0.343
9,MED14_O60244_635_AGEMCAFNK (UniProt O60244),-0.0566
10,MYO9B_Q13459_152_QQADFDDLCNLPELTEGNLLK (UniProt Q13459),-0.0276
11,MOB4_Q9Y3A3_134_HTLDGAACLLNSNK (UniProt Q9Y3A3),-0.629
12,MED15_Q96RN5_618_QQYLCQPLLDAVLANIR (UniProt Q96RN5),0.36
13,MED14_O60244_1433_QGECTIFAAVR (UniProt O60244),0.249
14,MECP2_P51608_429_GGSLESDGCPKEPAK (UniProt P51608),-0.613
15,NBEAL2_Q6ZNJ1_2335_ALEGIISNFGQTPCQLLK (UniProt Q6ZNJ1),-0.034

# From the supplement of paper PMC12067093, “Discovery and optimisation of a covalent ligand for TRIM25 and its application to targeted protein ubiquitination” (Chemical Science, 2025)
